# Measured values reported in the supplement of paper PMC5407854, “Inhibitor of ppGalNAc-T3-mediated O-glycosylation blocks cancer cell invasiveness and lowers FGF23 levels” (eLife, 2017).
# Over roughly 1,700 compounds, “T3 sensor activation Q score (MG/GFP ratio z-score vs DMSO controls)” has its median near 0.25; the highest 2% begin near 1.9. The list comes from a sample in which the highest values are over-represented; it also holds similar structures and randomly drawn compounds.
# System: ppGalNAc-T3 sensor
# Assay: T3 sensor activation Q score (MG/GFP ratio z-score vs DMSO controls) (SD units); higher = more sensor activation (inhibition of ppGalNAc-T3 glycosylation)
# Details: HEK293 sensor cells; 10 µM; 6 h
# Protocol: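 Cells were treated with compound at 10 uM for 6 h, then MG/GFP ratio was read by flow cytometry (10,000 cells per well, duplicate wells). Q = (R - R_neg)/SD_neg relative to DMSO vehicle controls; the signal rises when the glycosyltransferase is inhibited.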
row,SMILES,T3 sensor activation Q score
1,O=c1cc(-c2ccccc2)oc2ccc(O)cc12,0.15
2,Cc1ccc(S(=O)(=O)N2CC=C(N)N2)cc1,-0.2
3,Cn1nc(SCc2ccccc2)c(=O)n(C(c2ccccc2)c2ccccc2)c1=O,-0.65
4,Cc1ccc(NC(=O)Nc2ccccc2C(N)=O)cc1,-0.95
5,CCOC(=O)c1nn(C)c2[nH]c(=O)n(C)c(=O)c12,0.15
6,COc1cc(Nc2c(C#N)cnc3cc(OCCCN4CCN(C)CC4)c(OC)cc23)c(Cl)cc1Cl,1
7,Nc1cc(=O)[nH]c2ncnn12,-0.15
8,O=C(O)CCC(=O)c1ccc2ccc3cccc4ccc1c2c34,1.75
9,O=C(N(c1ccccc1)c1ccccc1)N(c1ccccc1)c1ccccc1,1
10,O=c1cc(-c2ccccc2)nc2cc(-c3ccco3)[nH]n12,0.35
11,O=C(O)C(=O)Nc1ncn[nH]1,-1.75
12,NC(=O)c1cc(C(N)=O)nc(Cl)n1,-0.8
13,CS/C(=N\S(=O)(=O)c1ccccc1)NNC(=O)c1c(-c2c(Cl)cccc2Cl)noc1C,0.65
14,OCc1ncccc1O,-0.75
15,O=C(COc1cc(Cl)c(Cl)cc1Cl)Nc1ccc([N+](=O)[O-])cc1Cl,-0.3
16,Nc1c(Cl)ncnc1NCCO,0.55
17,O=C1N=NC2=C1c1c3ccccc3c(O)n1CC2,1.7
18,CC1=CC2C(C(O)CC3(C)C2CC(C)C32OCOC23COCO3)C2(C)CC(=CO)C(=O)C=C12 (stereo not given),-3.35
19,Cc1ccc(NC(=O)c2ccc(CN3CCN(C)CC3)cc2)cc1Nc1nccc(-c2cccnc2)n1,-1.55
20,COC(=O)c1cc2c(n1S(=O)(=O)c1ccc(C)cc1)C(=O)C(=O)c1[nH]cc(C(=O)OCc3ccccc3)c1-2,0.25

row,SMILES,T3 sensor activation Q score
1,Cc1ccc(CC#N)c(-c2c(CC#N)ccc(C)c2C)c1C,-0.85
2,CCOC(=O)c1cc2c(OC)c(OC)ccc2c2[nH]cc(C#N)c(=O)c12,0.7
3,O=C(COc1ccc([N+](=O)[O-])cc1Cl)N1CCOCC1,1.85
4,CC(C)(C)n1nc(C2CC2)cc1NC(=O)Nc1ccccc1,0.25
5,OCC1(CO)CC2(C1)CC(CO)(CO)C2,-1.15
6,C=CCN=C(NC#N)SC,0.05
7,Cn1cnc2ncnn2c1=S,-1.2
8,CN(C)S(=O)(=O)Nc1cccc(Br)c1,1.8
9,Cc1nc(C(N)=O)nc2ccccc12,0.2
10,Oc1c(N=Nc2nn[nH]n2)ccc2ccccc12,1.25
11,O=[N+]([O-])c1cccc(-c2nc3ccccc3s/c2=N/O)c1,1.3
12,O=[N+]([O-])C1C(c2ccccc2)C12c1ccccc1-c1ccccc12 (stereo not given),3.55
13,Cc1c(NC(=O)Nc2c(Cl)cccc2Cl)c(=O)n(-c2ccccc2)n1C,0.1
14,Cn1c(=O)c2c(nc(N3CCCCC3)n2C)n(C)c1=O,-0.65
15,Cc1nnc2nc(-c3ccccc3)nc(-c3ccccc3)n12,-1.75
16,C#CC1(O)CCC2C3CCC4=Cc5oncc5CC4(C)C3CCC21C (stereo not given),0.1
17,Clc1nnc2c3ccccc3ccn12,0.05
18,Cc1cc(C)c(C#N)c(Sc2nc(C)c([N+](=O)[O-])c(C)c2C#N)n1,-0.15
19,Cc1cnc(SCc2ccc(Cl)cc2Cl)[nH]c1=O,-0.3
20,Cc1ccncc1C(N)=O,1.9
